Measurements taken from the supplement of paper PMC6555819.

test system: VDR homodimer (NR concentration 270 nM); experiment: PBM binding z-score (relative to random genomic background probes); higher = stronger binding; sequences stand for … in GC…GCGATTGACAGCGTAGAATGAAGG
Outline: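 Antibodies against each partner of ligand-free nuclear receptor dimers (one per run) detected binding on custom Agilent 4×180K protein-binding microarrays after 1 h incubation. The double-stranded probes had 34-nt variable regions carrying direct-repeat seeds, single-nucleotide variants, half-site ablations and random human genomic background sequences. Binding z-scores, from regression-normalized fluorescence, use the random background probes as reference.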

| Sequence | PBM binding z-score |
| --- | --- |
| GTACCGAGGTGAATAGGTCGTTGATGAGTAGGCG | 0.202 |
| ATATGTAGGTTAGCTTGGGTCATTCAGACTAGGC | 1.36 |
| TCATATAGGTAATACAGGTGAAAGTAGGCATCTA | 0.305 |
| GCTGCTAGGTCAGGTTGGTCAGCTCACGGGTACG | 0.536 |
| GCTTGTAGATCAAGGTTCAGAAAGACTAAGCTAA | 1.33 |
| CCTCGGAGGACTGAAGGTCAGAGCTGTCCGCTTT | -0.325 |
| ATCTCTAGGTAAAGATAGTTCAGTCAATGCAAAT | 0.66 |
| GCGACTGAGGCATCAGCAGGTTACCATAACTTAA | -0.64 |
| ACTAGTTGGTCAGCTGAGGTCACAGACAATTCGG | 2.9 |
| AGAATGAGGTTATTAACATCAGGGAATTGCGGTC | 1.12 |
| CTACCAAGGTGAACAAAGTCGTTGATTACTATTC | 0.24 |
| CCTACTGGGCCAAGGTCATGGATCAGTCAAAGCA | 1.68 |
| TCATATACGTAATACAGGTGAAAGTCGGCATCTA | 0.145 |
| ATCTCTAGGTAACCAAGTTCAGTGAGTGCCGAAC | 2.83 |
| TCAAGTAGGTTAGTCGGGGCATTCAGCCAACATA | 0.907 |
| TAGCCTAGGTCATTGGCCCAGTATAGTACGCATC | 0.973 |
| GCTAGTTGGTCAGTAAAAGTTCACACACCGGTCG | 2.91 |
| GCTGCTAGGTCAGGTTGGTCCGCTAACGGGTACG | -0.0405 |
| CCTAGTCGGTCAGGAGGTCACACACCGGATATGA | 2.83 |
| CGTCCAAAGTCAAGGTCAGTGAAAGAGACTCGAA | 1.29 |

| Sequence | PBM binding z-score |
| --- | --- |
| CCTCACGGGTCACGAGGTTATAGCACGACGAGCG | 2.22 |
| TCGAGTAGGTAAGTCGGGGCATTCAGCCAACATA | -0.05 |
| CGTCCAAGGTGAAGGTCAGTGAAAGAGACTCGAA | 0.389 |
| TCATATAGCTAAATGCTAGGTGAAAGTCCGATCT | -0.29 |
| CCTTACGGGTCAAGGATATAGCACGGGTGGTACG | 0.886 |
| ACTATTAGTTGACTTAGGGTAACCGATACGACGC | 0.184 |
| CCTTATGGGTCAAGGTTATAGCACGGGTGGTACG | 1 |
| TCATATAGGTAATACATGTGAAAGTCGGCATCTA | 0.128 |
| AGTCAAAGTTCAGGACGTGGTAACGTAAAGCACG | 1.49 |
| CCTACTGGGCCAAAGGTCAATGATTCCAATGCTC | 1.25 |
| CATCCTAGGTCAGGGCCAGTATAGGAGGAACGTT | 0.11 |
| ACTGACAGGTGATGAAGGTAACTCAGGCTATCAT | -0.152 |
| ACAGACAGGTGAGTGAAGATAACTCAGCTGGACG | -0.624 |
| ACTATTAGTTGAGACGAGGACAACCGATAGGTTG | 0.657 |
| TCGAGTAGGTTAGTCGCGGCATTCAGCCAACATA | -0.682 |
| CCTACTGGGCCATCAGGTCATTAATATCAACGTT | 1.56 |
| CCGACTGGTGCAAAGGTTACCATACTCAGTACGA | 0.351 |
| TTACCAAGGTGAGGTGAGGTCGTTGATCCAACTC | 2.28 |
| CCGAGTAGGGTATGGGGCATTCAGGCAACGGTGA | 0.36 |
| CCTGCTAGGTCGATGGTCAGCTAAAGCAGCTCGC | -0.719 |
